# Data as given in PubChem BioAssay (NCATS).
# “And” between values parts separate entries of the source, which are not always exact repeats. Identical values can stand only once. Results filed as inconclusive are left out. A call without a number means that no potency is given here. The source made the active and inactive calls. Unless noted, calls follow the shape of the full dose curve.
# Experiments:
# [1] = molecular target: Vitamin D3 receptor (Homo sapiens) (UniProt P11473); experiment: qHTS assay for small molecule agonists of vitamin D receptor signaling (AID 588543)
# Outline: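 Reporter cells (HEK293T, VDR-UAS-bla) were seeded in medium with 2% charcoal-stripped serum and incubated 5 h, then compounds in concentration series were added for 16 h at 37 °C. Stimulation was scaled between DMSO basal and 50 nM 1α,25-dihydroxyvitamin D3.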
# [2] = molecular target: Thyroid hormone receptor beta (Homo sapiens) (UniProt P10828); experiment: qHTS assay for small molecule agonists of thyroid hormone receptor beta signaling (AID 588545)
# Outline: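 In this cell-based screen, titrated compounds act on HEK 293 cells held in medium with 2% charcoal/dextran FBS, NEAA and pyruvate for 18 hrs at 37 C. Responses are expressed relative to T3 (10 nM) as 100% and basal DMSO as 0%.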
# [3] = qHTS assay for small molecule activators of the p53 signaling pathway (AID 651743; active = well fitted activation curve with a large enough effect in the signal ratio, not every such curve was filed as active; the % refers to the signal ratio); conditions: HCT-116 p53RE-bla, beta-lactamase FRET ratio, 16 h; activation: stronger effect = higher value
# Outline: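 Following 16 hours of compound exposure at 37 C, HCT-116 cells bearing the p53RE-bla reporter were loaded with LiveBLAzer B/G FRET substrate for 2 hours at room temperature and fluorescence intensity was recorded.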
# [4] = qHTS assay for small molecule activators of the nuclear factor-kappa B (NF-kB) signaling pathway (AID 651749; active = well fitted activation curve with a large enough effect in the signal ratio; the % refers to the signal ratio); conditions: NF-kB-bla ME-180 cells, beta-lactamase FRET ratio, 16 h; activation: stronger effect = higher value
# Outline: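 In this qHTS format, compounds acting as activators increase NF-kB-driven beta-lactamase in ME-180 cells, measured as disrupted FRET after 16 hr exposure at 37C and 5% CO2.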
# [5] = molecular target: Peroxisome proliferator-activated receptor alpha (Homo sapiens) (UniProt Q07869); experiment: qHTS assay for small molecule agonists of the peroxisome proliferator-activated receptor alpha (PPARalpha) signaling pathway (AID 651778; active = well fitted curve in the direction sought with a large enough effect; an effect the other way counts as inactive or inconclusive); conditions: PathHunter PPARalpha complementation, chemiluminescence, 6 h; stronger effect = higher value
# Outline: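 Enzyme-fragment complementation assay in which ligand-bound PPARalpha translocates and forms an active enzyme that generates chemiluminescence. Cells were plated overnight, exposed to compound for 6 hr at 37 C, and then given detection reagent for 60 min at room temperature.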
# [6] = qHTS assay for small molecule agonists of the antioxidant response element (ARE) signaling pathway measured by Nrf2-dependant transcriptional activity - cell viability counter screen (AID 720653; active = well fitted curve in the direction sought with a large enough effect in the repeat runs; an effect the other way counts as inactive or inconclusive); conditions: ARE-bla HepG2 viability, CellTiter-Glo ATP luminescence, 16 h; max response: stronger effect = lower value
# Outline: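 ARE-bla HepG2 cells treated with compounds for 16 h at 37C; this counter screen measures viability as intracellular ATP by CellTiter-Glo luminescence after 30 min at room temperature.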
# [7] = qHTS assay for cell viability of the p53RE-bla HCT-116 cell line (AID 743292; active = well fitted curve in the direction sought with a large enough effect; an effect the other way counts as inactive or inconclusive; also: nearly all actives have a fitted effect of over 55% in size)
# Outline: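 Quantitative high-throughput format: compounds in DMSO were pinned onto p53RE-bla HCT-116 cells (4,000/well) and incubated 16 h at 37 C. Total intracellular ATP, read by CellTiter-Glo luminescence, reflects viable cell number.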
# [8] = molecular target: Nuclear receptor subfamily 1 group I member 2 (Rattus norvegicus) (UniProt Q9R1A7); experiment: qHTS assay for small molecule activators of the rat pregnane X receptor (rPXR) signaling pathway (AID 651751; call rule not given here); conditions: rPXR reporter cells, luciferase (One-Glo), 24 h
# [9] = qHTS assay for small molecule activators of the human pregnane X receptor (PXR) signaling pathway (AID 720659; call rule not given here)
# [10] = Vero cells viability qHTS for Zika virus inhibitors (AID 1347167; active = well fitted curve in the direction sought with a large enough effect; an effect the other way counts as inactive or inconclusive)
# Outline: (§1)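 qHTS titration; 24-48 h compound exposure, 37 degrees C/5% CO2; DMEM, 4% FBS; CellTiter Glo ATP luminescence.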
# [11] = HepG2 cells viability qHTS for Zika virus inhibitors (AID 1347168; active = well fitted curve in the direction sought with a large enough effect; an effect the other way counts as inactive or inconclusive)
# Outline: as §1
# [12] = Primary qHTS for Huh7 cytotoxicity: counterscreen for inhibitors of MERS-S pseudotyped particle cell entry (AID 1479147); conditions: outcome: dose series up to 57.1 µM unless noted
# [13] = Primary qHTS for inhibitors of MERS-S pseudo-typed particle cell entry (AID 1479149); also: nearly all actives have a fitted effect of over 60% in size
# [14] = Primary qHTS for Vero E6 cytotoxicity: counterscreen for inhibitors of SARS-S pseudo-typed particle cell entry (AID 1479150); conditions: outcome: dose series up to 57.1 µM unless noted
# [15] = qHTS for Inhibitors of the Functional Ribonucleoprotein Complex (vRNP) of Lassa (LASV) Arenavirus: LASV Primary Screen - GLuc reporter signal (AID 1347082; calls by dose curve; tested in HEK293 reporter line; also: nearly all actives have a fitted effect of over 60% in size)
# [16] = molecular target: Catechol O-methyltransferase (Homo sapiens) (UniProt P21964); experiment: Confirmatory Screen for Target Class Profiling of Small Molecule Inhibitors of Methyltransferases (AID 1745852); conditions: MTase-Glo luminescence, SAH detection, recombinant enzyme; measured here: COMT max response; stronger effect = lower value
# [17] = molecular target: Guanidinoacetate N-methyltransferase (Homo sapiens) (UniProt Q14353); experiment: as above; conditions: activity change, negative = inhibition: at 57.3 µM (top of the series) unless noted
# [18] = molecular target: Nicotinamide N-methyltransferase (Homo sapiens) (UniProt P40261); experiment: as above; conditions: MTase-Glo luminescence, SAH detection, recombinant enzyme; measured here: NNMT max response; stronger effect = lower value
# [19] = molecular target: Phenylethanolamine N-methyltransferase (Homo sapiens) (UniProt P11086); experiment: as above; conditions: MTase-Glo luminescence, SAH detection, recombinant enzyme; measured here: PNMT max response; stronger effect = lower value
# Chain of Phenylethanolamine N-methyltransferase (Homo sapiens) (P11086 whole entry, looked up): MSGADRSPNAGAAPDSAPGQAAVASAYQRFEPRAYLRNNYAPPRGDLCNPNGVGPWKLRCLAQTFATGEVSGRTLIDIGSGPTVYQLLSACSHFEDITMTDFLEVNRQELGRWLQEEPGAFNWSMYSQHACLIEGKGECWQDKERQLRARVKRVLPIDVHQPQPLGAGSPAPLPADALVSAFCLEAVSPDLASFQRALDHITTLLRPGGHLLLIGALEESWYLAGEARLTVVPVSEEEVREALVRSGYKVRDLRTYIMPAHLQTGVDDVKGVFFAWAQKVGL
# Chain of Peroxisome proliferator-activated receptor alpha (Homo sapiens) (Q07869 whole entry, looked up, the tested form may be a part): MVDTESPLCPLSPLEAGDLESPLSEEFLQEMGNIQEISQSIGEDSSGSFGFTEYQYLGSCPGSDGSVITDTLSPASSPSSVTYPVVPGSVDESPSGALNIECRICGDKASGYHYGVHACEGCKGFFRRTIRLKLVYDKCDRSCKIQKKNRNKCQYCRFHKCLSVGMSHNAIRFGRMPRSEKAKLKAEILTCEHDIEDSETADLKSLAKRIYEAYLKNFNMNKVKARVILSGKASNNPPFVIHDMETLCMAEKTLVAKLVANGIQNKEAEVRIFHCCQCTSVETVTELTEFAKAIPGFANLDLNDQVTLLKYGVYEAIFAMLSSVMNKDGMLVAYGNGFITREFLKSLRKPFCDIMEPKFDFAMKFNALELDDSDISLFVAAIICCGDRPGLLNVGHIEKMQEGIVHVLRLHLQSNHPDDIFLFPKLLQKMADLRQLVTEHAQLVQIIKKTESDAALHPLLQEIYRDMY
# Chain of Thyroid hormone receptor beta (Homo sapiens) (P10828 whole entry, looked up): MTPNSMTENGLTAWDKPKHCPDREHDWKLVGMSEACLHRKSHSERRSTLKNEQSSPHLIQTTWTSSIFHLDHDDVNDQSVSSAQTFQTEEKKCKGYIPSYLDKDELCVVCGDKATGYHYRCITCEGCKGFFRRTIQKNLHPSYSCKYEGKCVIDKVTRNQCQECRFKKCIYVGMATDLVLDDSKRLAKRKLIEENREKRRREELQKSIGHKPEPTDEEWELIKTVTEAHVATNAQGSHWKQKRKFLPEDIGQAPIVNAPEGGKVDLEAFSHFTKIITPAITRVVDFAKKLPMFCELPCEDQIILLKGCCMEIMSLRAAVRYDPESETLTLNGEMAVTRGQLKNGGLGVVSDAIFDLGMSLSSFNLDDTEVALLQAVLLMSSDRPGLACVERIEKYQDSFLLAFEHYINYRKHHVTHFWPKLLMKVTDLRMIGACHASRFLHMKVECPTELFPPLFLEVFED
# Chain of Vitamin D3 receptor (Homo sapiens) (P11473 whole entry, looked up): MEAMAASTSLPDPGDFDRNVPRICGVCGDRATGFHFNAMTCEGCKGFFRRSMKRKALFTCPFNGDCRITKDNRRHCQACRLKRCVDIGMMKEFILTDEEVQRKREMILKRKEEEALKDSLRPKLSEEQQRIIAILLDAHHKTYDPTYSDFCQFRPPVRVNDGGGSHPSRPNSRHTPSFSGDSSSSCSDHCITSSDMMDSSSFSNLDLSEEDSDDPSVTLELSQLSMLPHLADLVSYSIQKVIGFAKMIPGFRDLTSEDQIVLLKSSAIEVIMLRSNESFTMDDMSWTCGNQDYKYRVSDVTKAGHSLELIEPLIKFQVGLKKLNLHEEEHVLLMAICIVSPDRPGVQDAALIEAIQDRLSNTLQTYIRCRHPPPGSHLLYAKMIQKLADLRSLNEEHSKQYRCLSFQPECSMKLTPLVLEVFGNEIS
# Chain of Nuclear receptor subfamily 1 group I member 2 (Rattus norvegicus) (Q9R1A7 whole entry, looked up): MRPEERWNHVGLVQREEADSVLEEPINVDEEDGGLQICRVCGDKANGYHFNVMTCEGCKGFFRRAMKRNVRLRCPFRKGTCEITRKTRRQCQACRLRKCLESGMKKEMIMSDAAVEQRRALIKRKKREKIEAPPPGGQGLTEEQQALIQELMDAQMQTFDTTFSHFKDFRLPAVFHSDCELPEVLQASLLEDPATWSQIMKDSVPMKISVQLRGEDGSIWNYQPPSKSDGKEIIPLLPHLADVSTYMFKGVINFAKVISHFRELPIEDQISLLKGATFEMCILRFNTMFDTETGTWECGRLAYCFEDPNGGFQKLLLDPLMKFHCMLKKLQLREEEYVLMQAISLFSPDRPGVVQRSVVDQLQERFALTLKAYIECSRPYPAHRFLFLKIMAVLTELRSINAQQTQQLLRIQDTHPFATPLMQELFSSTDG
# Chain of Nicotinamide N-methyltransferase (Homo sapiens) (P40261 whole entry, looked up): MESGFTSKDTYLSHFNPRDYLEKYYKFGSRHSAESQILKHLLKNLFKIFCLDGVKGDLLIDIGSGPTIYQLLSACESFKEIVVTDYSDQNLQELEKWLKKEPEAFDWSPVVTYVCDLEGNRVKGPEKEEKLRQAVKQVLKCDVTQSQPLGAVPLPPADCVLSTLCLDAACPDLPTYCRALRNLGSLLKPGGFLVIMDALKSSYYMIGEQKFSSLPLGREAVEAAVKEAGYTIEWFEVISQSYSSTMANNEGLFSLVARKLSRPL
# Chain of Catechol O-methyltransferase (Homo sapiens) (P21964 whole entry, looked up): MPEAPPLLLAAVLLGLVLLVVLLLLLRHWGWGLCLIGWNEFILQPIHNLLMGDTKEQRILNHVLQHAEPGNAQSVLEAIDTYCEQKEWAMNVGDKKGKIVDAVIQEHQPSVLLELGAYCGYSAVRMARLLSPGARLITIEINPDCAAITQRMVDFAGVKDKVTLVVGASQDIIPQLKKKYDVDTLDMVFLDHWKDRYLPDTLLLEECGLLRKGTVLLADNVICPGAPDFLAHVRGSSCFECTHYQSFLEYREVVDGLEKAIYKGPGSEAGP
structure (smiles),measurement,setting,value
CCOc1cc(C=O)ccc1O,Potency,[1],inactive
same,Potency,[2],inactive
same,activation,[3],-1.8% (inactive)
same,activation,[4],-0.0137% (inactive) and -0.605% (inactive)
same,max response,[5],-3.28% (inactive) and -2.59% (inactive)
same,max response,[6],-16.9% (inactive) and 0.643% (inactive)
same,outcome,[7],inactive
same,max response,[8],-3.58% (inactive) and -0.453% (inactive)
same,outcome,[9],inactive
C[C@@H]1[C@@H]2Cc3ccc(O)cc3[C@@]1(C)CCN2CCc1ccccc1,Potency,[10],inactive
same,Potency,[11],inactive
COC(=O)c1ccccc1C(=O)OC,Potency,[1],inactive
same,Potency,[2],inactive
same,activation,[3],-1.52% (inactive) and -1.95% (inactive)
same,activation,[4],-0.143% (inactive) and 1.34% (inactive)
same,max response,[5],0.0123% (inactive) and 4.21% (inactive)
same,max response,[6],8.24% (inactive) and 6.8% (inactive)
same,outcome,[7],inactive
same,max response,[8],5.6% (inactive) and 2.87% (inactive)
same,outcome,[9],inactive
CNC(C)CC1CCCCC1 (configuration not stated),outcome,[12],inactive
same,Potency,[13],inactive
same,outcome,[14],inactive [at 85.7 µM]
Cc1ccc2c(c1)[C@]13CCCC[C@@H]1[C@H](C2)N(C)CC3,Potency,[10],inactive
same,Potency,[11],inactive
same,outcome,[12],inactive
same,outcome,[14],inactive
CN1CC[C@@]23CCCC[C@@H]2[C@@H]1Cc1ccc(O)cc13,Potency,[10],inactive
same,Potency,[11],inactive
CC(=O)[C@@]1(O)CC[C@H]2[C@@H]3CCC4=CC(=O)CC[C@]4(C)C3(F)[C@@H](O)C[C@@]21C (some centres not stated),outcome,[12],inactive
same,Potency,[13],inactive
same,outcome,[14],inactive
C[N+](C)(C)CC(=O)[O-],Potency,[15],inactive
CCOC(=O)C1(c2ccccc2)CCCN(C)CC1 (configuration not stated),outcome,[12],inactive
same,Potency,[13],inactive
same,outcome,[14],inactive
N#Cc1ccc(N2CCN(C(=O)COc3ccc4[nH]cc(CCN)c4c3)CC2)cc1,activity,[16],-2.1%
same,"activity change, negative = inhibition",[17],0.371%
same,activity,[18],2.26%
same,activity,[19],2.22%
Clc1ccc([C@@H]2C[C@H]3CC[C@@H]2N3)cn1,Potency,[15],inactive
COC(=O)[C@H]1[C@@H](OC(=O)c2ccccc2)C[C@@H]2CC[C@H]1N2C,Potency,[15],inactive
same,outcome,[12],inactive [at 114 µM]
same,Potency,[13],inactive
same,outcome,[14],inactive [at 114 µM]
C[C@H]1[C@H]2Cc3ccc(O)cc3[C@]1(C)CCN2CCc1ccccc1,Potency,[10],inactive
same,Potency,[11],inactive
